Screens (PubChem)
DT40 TDP1 no CPT = qHTS for Inhibitors of human tyrosyl-DNA phosphodiesterase 1 (TDP1): qHTS in cells in absence of CPT; actives 15% (n = 420,000); DT40 Tdp1-/- hTDP1 cells, no CPT, ATP luminescence, 48 h; Potency, µM (highest dose often 46.2 µM), without a hit: top-dose activity change, negative = growth inhibition, most hits filed as inhibitors; note: potency is the fitted concentration of half-maximal effect; % is set by controls: 0 for no effect and ±100 for the full control effect; nearly all actives have a fitted effect of over 55% in size
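No-CPT arm: Tdp1-/-;hTDP1 DT40 cells (400/well) plus compounds, incubated ≥48 hr at 37 °C. Readout CellTiter-Glo luminescence.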
HepG2 tox = kills HepG2 cells in TGF-b inhibitor counter-screen. HepG2 CAGA-GFP viability, ATP luminescence, 18 h. Potency, µM (titrated, usually from 46.1 µM), inactives show at the highest dose activity change, negative = cytotoxicity, actives largely listed as cytotoxic. actives 0.76% (n = 410,000). AID 588856; note: potency is the fitted concentration of half-maximal effect
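HepG2 CAGA-GFP cells (1000/well, DMEM with 1% FBS) received compound, then TGF-beta at 500 pg/mL final, and were incubated 18 hours at 37 degrees C. Viability was read by CellTiter-Glo luminescence. Media-only wells were set as complete cell-killing and DMSO as no toxicity.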
TDP1 block = inhibitors of human tyrosyl-DNA phosphodiesterase TDP1; AID 485290; Q9NUW8; actives 0.28% (n = 350,000); Potency, µM (highest dose often 130 µM), for inactives: top-dose activity change, negative = inhibition, hits mostly inhibitors; recombinant TDP1, AlphaScreen DNA substrate cleavage; note: potency is the fitted concentration of half-maximal effect; % is set by controls: 0 for no effect and ±100 for the full control effect; nearly all actives have a fitted effect of over 40% in size
Target sequence (Q9NUW8 whole entry, looked up): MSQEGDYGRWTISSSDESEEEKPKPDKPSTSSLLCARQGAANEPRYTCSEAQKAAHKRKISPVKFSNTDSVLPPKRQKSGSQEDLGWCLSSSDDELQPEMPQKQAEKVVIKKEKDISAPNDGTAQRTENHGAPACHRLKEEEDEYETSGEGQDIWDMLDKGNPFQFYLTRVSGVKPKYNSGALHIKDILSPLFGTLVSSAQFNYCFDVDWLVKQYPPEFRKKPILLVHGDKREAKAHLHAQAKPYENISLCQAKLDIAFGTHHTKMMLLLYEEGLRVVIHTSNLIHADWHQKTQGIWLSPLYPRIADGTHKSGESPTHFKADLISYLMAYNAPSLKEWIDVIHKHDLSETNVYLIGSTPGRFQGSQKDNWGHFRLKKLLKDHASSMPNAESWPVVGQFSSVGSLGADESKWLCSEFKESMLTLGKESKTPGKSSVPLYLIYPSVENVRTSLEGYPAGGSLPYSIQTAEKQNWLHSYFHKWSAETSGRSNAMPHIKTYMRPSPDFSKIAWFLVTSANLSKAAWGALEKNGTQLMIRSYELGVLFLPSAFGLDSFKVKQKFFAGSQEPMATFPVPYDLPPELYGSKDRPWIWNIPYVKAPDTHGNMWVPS
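Here, a 5' biotin and 3' phosphotyrosine-FITC DNA oligonucleotide reports Tdp1 activity: intact substrate bridges AlphaScreen beads, while cleavage leaves a 3' phosphate and drops signal. All incubations at room temperature.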
DT40 TDP1 CPT = growth inhibition of DT40 Tdp1-/-;hTDP1 cells with camptothecin (screen for TDP1 inhibitors) | chicken DT40 Tdp1-/-;hTDP1 cells + 20 nM CPT, ATP luminescence, 48 h | Potency, µM (titrated, usually from 46.2 µM), without a hit: at the highest dose activity change, negative = growth inhibition, most hits filed as inhibitors | actives 12% (n = 420,000); note: potency is the fitted concentration of half-maximal effect; % is set by controls: 0 for no effect and ±100 for the full control effect; nearly all actives have a fitted effect of over 55% in size
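Cell growth measured by CellTiter-Glo luminescence after a minimum 48 h, 37 C compound exposure with 20 nM CPT in Tdp1-knockout DT40 cells stably expressing hTDP1, seeded 400/well; qHTS titration format.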
TGFb SMAD3 inh = blocks TGF-b signaling; HepG2 CAGA-GFP TGF-b/SMAD3 reporter, GFP fluorescence, 18 h; TGF-beta stimulated, 500 pg/mL final; actives 1.2% (n = 410,000); Potency, µM (doses to about 46.1 µM), without a hit: at the highest dose activity, negative = inhibition, usual class: inhibitors; AID 588855; note: potency is the fitted concentration of half-maximal effect; % is set by controls: 0 for no effect and ±100 for the full control effect; nearly all actives have a fitted effect of over 65% in size
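Smad-responsive CAGA-GFP expression was quantified in HEPG2 cells exposed to compounds and 500 pg/mL final TGF-beta for 18 h at 37 degrees C; unstimulated wells defined full inhibition.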
IL1B secr inh = inflammasome signaling inhibition, IL-1 beta readout; actives 4.7% (n = 360,000); AID 743279; activity change, % at 57.5 µM; THP-1 LPS/ATP IL-1B secretion, AlphaLISA, 16 h; hits give low values; in the data active = activity change below about -50%; inconclusive = mostly about -30% to -49%; note: % is set by controls: 0 for no effect and ±100 for the full control effect
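THP-1 cells pretreated 1 hr with compounds (up to 57.5 uM final), then stimulated with LPS (250 ng/mL final) plus ATP (1.25 mM final); secreted IL-1B measured by AlphaLISA after 16 hr, decreased signal indicating inhibition.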
The depositor's hits bear a star; ? = inconclusive; · = not tested or not shown; ! = not confirmed by another sample; [ ] = remark or other dose. A selection: hits, their analogues and other compounds. The true share with any hit is near 18%. Unless noted, calls come from the whole dose curve; as a rule, active = well fitted curve in the direction sought with a large enough effect; inconclusive = small, poorly fitted or top-dose-only effect, or another doubt; inactive = no such curve, though single readings can be large; an effect the other way counts as inactive or inconclusive.

SMILES | DT40 TDP1 no CPT | HepG2 tox | TDP1 block | DT40 TDP1 CPT | TGFb SMAD3 inh | IL1B secr inh
CCCCNC(=O)C1=C(N)C(C(=O)Nc2ccc(C)c(S(=O)(=O)N3CCCCC3)c2)SC1=Nc1ccc(C)cc1C (stereo not drawn) | 23.1µM* | -45.8% | 3.8% | 23.1µM* | -28.1% | 0.0
CCN(CC)C(=O)C1CCCN(c2ccc([N+](=O)[O-])cc2/C=N/NC(=O)c2ccccc2)C1 (stereo not drawn) | ? | -12.5% | 5.6% | -12.5% | 1.7% | -12.9
O=C(Cn1ccc2ccccc2c1=O)NCCC(=O)Nc1cccc(Cl)c1 | -25.3% | 0.6% | 0.3% | 5.0% | 5.5% | 26.8
CCC(=O)Nc1ccccc1-c1nc2ccccc2n(C(C)C(=O)Nc2ccc(OC)cc2)c1=O (stereo not drawn) | 14.6µM* | -25.7% | 0.0% | ? | ? | ·
Clc1cccc(C[n+]2cc(-c3ccccc3)n3c2CCC3)c1 | 2.59µM* | -33.0% | 2.7% | 2.91µM* | -7.7% | -4.0
COc1ccc(C(=O)NC2CCCc3ccccc32)c(OC)c1OC (stereo not drawn) | 20.6µM* | -33.1% | 0.0% | 18.4µM* | -0.2% | 13.1
CCOc1ccc(OCc2ccc(C(=O)O)o2)cc1 | -26.0% | -1.0% | · | -9.8% | -8.4% | 10.7
COC(=O)c1c(NC(=O)c2ccc(N(C)S(=O)(=O)c3ccc(C)cc3)cc2)sc2c1CCCC2 | ? | 0.8% | -2.7% | -16.1% | 8.0% | 3.1
OCC#CCSc1nnc(-c2cccc3ccccc23)o1 | · | -15.0% | 1.7% | · | 1.7% | ·
CN(Cc1ccccc1)C(=O)C1CCCN(Cc2cccc(Cl)c2)C1 (stereo not drawn) | 23.1µM*! | -8.4% | -2.7% | ? | ? | 37.1
O=C(NCc1ccc(F)cc1F)[C@@H]1CCCN1C(=O)[C@@H]1CCCN1C(=O)c1cccc2ccccc12 | ? | · | · | ? | · | 9.6
N#Cc1nc(COc2ccc(Br)cc2)oc1N1CCCC1 | ? | 4.3% | 11.0% | ? | 15.7% | -24.2
CC1CCCN(CCCNC(=O)c2ccc3c(c2)N(Cc2ccc(Cl)cc2)C(=O)c2ccccc2S3(=O)=O)C1 (stereo not drawn) | ? | 20µM* | 3.5% | ? | ? | ·
COc1cc(C(=S)N2CCCC2)cc(Cl)c1OCC(=O)Nc1ccc(C)cc1C | ? | -23.5% | 0.0% | 13µM* | -1.3% | -15.8
Fc1cc(F)cc(-c2oncc2-c2nnnn2-c2ccccc2)c1 | 6.4% | -0.7% | -2.5% | -13.2% | 4.6% | 18.3
NC(=S)N/N=C/c1c[nH]c2ccc(OCc3ccccc3)cc12 | ? | -36.8% | 10.6% | ? | ? | -14.2
O=c1[nH]nc(CNc2ccc(C(F)(F)F)cc2)c2ccccc12 | 14.6µM* | 0.9% | -3.6% | 11.6µM* | -11.5% | 27.5
COc1ccccc1-c1noc(-c2cc(OC)c(OC)c(OC)c2)n1 | 23.1µM* | -18.8% | -2.8%[56.1 µM] | ? | 0.7% | -22.2
Cc1nnc(NC(=O)CSc2cn(CCNC(=O)c3ccccc3)c3ccccc23)s1 | ? | -0.5% | 7.9% | -22.6% | -1.6% | -10.6
CCOc1cc(C(=O)Nc2ccc3oc(-c4ccc(CC)cc4)nc3c2)cc(OCC)c1OCC | 8.2µM* | -10.8% | -2.2%[12.3 µM] | 23.1µM* | 0.9% | ·
CCOc1ncccc1C(=O)NNC(=O)c1csc(N2CCOCC2)n1 | ? | -12.4% | 7.3% | 25.9µM* | -0.9% | -29.9
CC(O)(c1ccccc1)c1nc(-c2cccc(C(=O)O)c2)cs1 (stereo not drawn) | -10.9% | -11.8% | · | -21.1% | 1.2% | 28.8
CS(=O)(=O)c1nc(S(=O)(=O)c2ccc(Cl)cc2)c(N2CCC(C(N)=O)CC2)s1 | ? | -2.4% | 2.8% | ? | 7.5% | -79.4*
CCCCNC(=O)COC(=O)c1c2c(nc3ccccc13)/C(=C/c1cccs1)CC2 | ? | -13.9% | 2.2% | 23.1µM* | ? | -26.6
O=C(COC(=O)C1COc2ccccc2O1)Nc1ccc(Cl)cc1 (stereo not drawn) | 0.9% | -21.6% | -4.7% | -7.8% | 0.0% | 15.3
SMILES | DT40 TDP1 no CPT | HepG2 tox | TDP1 block | DT40 TDP1 CPT | TGFb SMAD3 inh | IL1B secr inh
Cc1cccc(NC(=S)NCc2ccc3c(c2)cc(C)n3C)c1C | 14.6µM* | -43.8% | 8.2% | 11.6µM* | ? | -4.0
CCOC(=O)c1cc(-c2csc(COc3ccccc3Cl)n2)on1 | 16.4µM* | -25.0% | 5.1% | 20.6µM* | -18.7% | -24.5
CCCCCNC(=O)C(C#N)c1nc2ccccc2nc1N1CCCC1 (stereo not drawn) | ? | -6.2% | 4.8% | -4.4% | 158.1% | 19.4
COc1ccccc1OCc1cc(C(=O)N2CCCC(OCc3cccnc3)C2)no1 (stereo not drawn) | ? | -10.5% | 6.3% | ? | 0.0% | -13.1
COc1ccccc1N1CCN(C(CNC(=O)C2CCCCC2)c2cccnc2)CC1 (stereo not drawn) | 10.3µM* | -9.4% | 1.0% | 8.2µM* | ? | 5.8
CCOc1ccc(N/C(N)=N/c2nc(CSc3nnc(C)s3)cc(=O)[nH]2)cc1 | 0.581µM* | 15.3% | -2.6% | 0.651µM* | 3.9% | 36.9
COc1ccc(CN2CCC(C(=O)NC(C)c3cccc4ccccc34)CC2)cc1 (stereo not drawn) | ? | -13.5% | · | ? | 8.9% | -21.4
O=C(c1ccc2c(c1)[nH]c(=S)n1c3ccccc3nc21)N1CCN(c2cccc(Cl)c2)CC1 | 18.4µM* | -18.0% | 5.8% | 18.4µM* | -17.7% | 11.6
O=C(Cn1c(=O)n(Cc2ccco2)c(=O)c2sc3ccccc3c21)Nc1ccccc1C(F)(F)F | ? | -13.4% | 9.0% | ? | -12.6% | ·
COc1cccc2cc(-c3csc(CCn4nc(C)cc4C)n3)c(=O)oc12 | 23.1µM* | 1.9% | 0.0% | ? | 16.2% | -5.2
Cc1cc(Nc2cccc(C(F)(F)F)c2)nc2ccc(NC(=O)Cc3ccc(Cl)cc3)cc12 | 23.1µM* | 10µM* | -1.2% | ? | ? | ·
Cc1ccccc1CSc1nnc2[nH]c(=O)cc(C)n12 | -1.6% | -2.7% | 0.0% | 4.8% | -13.8% | ·
Nc1c(S(=O)(=O)O)cc(Nc2ccc(Cl)cc2)c2c1C(=O)c1ccccc1C2=O | · | · | 28.5% | · | · | ·
COc1ccc(C(CCN2CCCC(C)C2)c2c(OC)cc(OC)c3c(C)cc(=O)oc23)cc1 (stereo not drawn) | 23.1µM* | -8.8% | 10.3% | 13µM* | ? | -29.0
N#C/C(=C\c1c(F)cccc1Cl)C(=O)NC1CC1 | ? | -20.0% | 1.8% | ? | -12.0% | -74.1*
Cn1c(NC(=O)c2cccs2)c(-c2cccs2)c(=O)c2ccccc21 | -26.9% | 2.2% | 1.9% | 23.1µM* | ? | 11.7
